Measurements from PubChem BioAssay (NCI).
About 79,000 compounds went through this panel and 15% of them were active in at least one assay; those are over-represented in the sample as a whole. A number with no mark means an inactive call. Active and inactive are the calls of the source. No stated cut-off is given here; in the data, active means growth inhibition above about 70%; inactive means the rest.

Experiments:
[1] = NCI Yeast Anticancer Drug Screen. Data for the rad50 strain (AID 155);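 further: 0% = growth of vehicle-only cultures of the same strain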; conditions: S. cerevisiae rad50 strain growth inhibition, hits give high values
Procedure, shortened: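 Compounds were tested on a yeast strain with an engineered DNA damage repair alteration; the reported value is growth inhibition normalised to vehicle treatment.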

[2] = NCI Yeast Anticancer Drug Screen. Data for the mec2-1 strain (AID 157); conditions: S. cerevisiae mec2-1 strain, hits give high values
Procedure, shortened: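 Yeast mec2-1 mutant treated with compound. Readout: growth inhibition vs vehicle controls.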

[3] = NCI Yeast Anticancer Drug Screen. Data for the sgs1 mgt1 strain (AID 161);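 further: 0% = growth of cultures given vehicle only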; conditions: S. cerevisiae sgs1 mgt1 strain, hits give high values
Procedure, shortened: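 Test agents were incubated with a DNA-repair-mutant yeast strain. Growth was then read and compared against vehicle-treated controls.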

[4] = NCI Yeast Anticancer Drug Screen. Data for the cln2 rad14 strain (AID 165);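 further: 0% = growth equal to vehicle treated cultures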; conditions: S. cerevisiae cln2 rad14 strain, hits give high values
Procedure, shortened: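 cln2 rad14 yeast strain; compound exposure; growth inhibition read vs vehicle controls.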

[5] = NCI Yeast Anticancer Drug Screen. Data for the bub3 strain (AID 167); conditions: S. cerevisiae bub3 mutant strain, hits give high values
Procedure, shortened: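 Growth of a checkpoint-deficient yeast mutant is measured after compound exposure. Values represent inhibition relative to vehicle.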

[6] = NCI Yeast Anticancer Drug Screen. Data for the mlh1 rad18 strain (AID 175); conditions: S. cerevisiae mlh1 rad18 strain growth inhibition, hits give high values
Procedure, shortened: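 Yeast w/ defined DNA-repair lesions; compound exposure; growth vs vehicle controls → % inhibition.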

[7] = at 5.0 µM (retest, dose inferred, filed as 0.5)
[8] = at 50.0 µM (retest, dose inferred, filed as 5.0)

Row | Compound | growth inhibition [1, 7] | growth inhibition [1, 8] | growth inhibition ([1]; at 50.0 µM) | growth inhibition [2, 7] | growth inhibition [2, 8] | growth inhibition ([2]; at 50.0 µM) | growth inhibition [3, 7] | growth inhibition [3, 8] | growth inhibition ([3]; at 50.0 µM) | growth inhibition [4, 7] | growth inhibition [4, 8] | growth inhibition ([4]; at 50.0 µM) | growth inhibition [5, 7] | growth inhibition [5, 8] | growth inhibition ([5]; at 50.0 µM) | growth inhibition [6, 7] | growth inhibition [6, 8] | growth inhibition ([6]; at 50.0 µM)
1 | CCCCCCCCCCCCS(=O)(=O)CC(Br)C(=O)c1ccco1 (configuration not stated) | 57% | 96% (active) | 94.2% (active) | 42% | 97% (active) | 96.9% (active) | 67% | 96% (active) | 95.3% (active) | 12% | 90% (active) | 93.7% (active) | 43% | 95% (active) | 95.1% (active) | 68% | 93% (active) | 95.3% (active)
2 | O=C1c2ccccc2C(=O)N1/N=C\c1ccccc1[N+](=O)[O-] | 1% | 75% (active) | 89% (active) | -2% | 41% | 4.9% | 3% | 96% (active) | -3.8% | -5% | 32% | -29.1% | -3% | 85% (active) | 3.75% | -3% | 93% (active) | 0.5%
3 | COC(=O)C(Sc1ccc(Cl)cc1)C1SC(=S)N(C)C1=O (configuration not stated) | 34% | 99% (active) | 62% | 19% | 99% (active) | 41.5% | 21% | 99% (active) | 65.9% | 27% | 99% (active) | 37.2% | 15% | 99% (active) | 84.8% (active) | 38% | 98% (active) | 58%
4 | COc1nc(N)c(N=O)c(OCc2ccccc2)n1 | 83% (active) | 97% (active) | 89% (active) | 99% (active) | 98% (active) | 92.6% (active) | 62% | 57% | 91.4% (active) | 55% | 98% (active) | 89.8% (active) | 97% (active) | 98% (active) | 91.6% (active) | 99% (active) | 97% (active) | 89.3% (active)
5 | O=C(O)/C=C/c1ccc(Cl)cc1Cl | 6% | 95% (active) | 89.5% (active) | -8% | 56% | 33.5% | 2% | 39% | 65.8% | 1% | 57% | 37.8% | 41% | 85% (active) | 74.3% (active) | 6% | 94% (active) | 92.6% (active)
6 | C=CCc1cc(Cl)ccc1O | 1% | 51% | 37.6% | -2% | 27% | 79% (active) | 1% | 40% | 83.5% (active) | 1% | 14% | 61.2% | 0% | 19% | 38.7% | 1% | 51% | 36.4%
7 | CC(=O)NCC1OC2COC(c3ccccc3)OC2C(NC(=O)c2ccccc2)C1OC(=O)c1ccccc1 (configuration not stated) | 15% | 10% | 22.4% | 15% | 10% | 11.8% | -11% | -13% | 2.3% | 6% | -15% | 6.7% | 8% | 5% | 7.55% | 15% | 9% | 91.3% (active)
8 | COC1=CC(=O)c2c(ccc3ncnc(N)c23)C1=O | 20% | 73% (active) | 22% | 15% | 15% | 3.35% | 14% | 28% | -6% | 18% | 32% | 24.9% | 19% | -11% | 17.5% | 13% | 59% | -4.3%
9 | CN(C)C(=S)S(=O)(=O)CCCCS(=O)(=O)C(=S)N(C)C | -1% | 3% | 86.3% (active) | 3% | 8% | 32.1% | 2% | 11% | 92.3% (active) | -6% | -1% | 9% | -2% | 0% | 20.9% | -3% | 7% | 81.8% (active)
10 | CC1SC2(C(=O)Nc3ccc([N+](=O)[O-])cc32)N(c2ccc(Cl)cc2)C1=O (configuration not stated) | 7% | 97% (active) | 95.6% (active) | -2% | 97% (active) | 95.7% (active) | -1% | 98% (active) | 79.2% (active) | -1% | 97% (active) | 81.7% (active) | 12% | 98% (active) | 96.2% (active) | 6% | 98% (active) | 93.5% (active)
11 | Cc1cc2c(cc1O)CC[C@@H]1[C@@H]2CC[C@]2(C)[C@@H](O)CC[C@@H]12 | -29% | -27% | 38.5% | -25% | -16% | 35.2% | -32% | -32% | 68% | -9% | -17% | 50.2% | -42% | -29% | 37.5% | -35% | -22% | 50%
12 | O=[N+]([O-])/C(C(Cl)=C(Cl)Cl)=C(/Nc1ccccc1)SCc1ccccc1 | 32% | 100% (active) | 12.3% | 32% | 100% (active) | 26.1% | 13% | 99% (active) | 18.9% | 21% | 97% (active) | 14.6% | 28% | 94% (active) | 43.4% | 38% | 100% (active) | 50.6%
13 | COc1ccc(CNC(C#N)c2ccccc2)cc1OC (configuration not stated) | 7% | -2% | 99% (active) | 2% | -3% | 99.7% (active) | 3% | -2% | 99.7% (active) | 5% | -3% | 99.5% (active) | 1% | -4% | 99.6% (active) | 2% | -5% | 99.5% (active)
14 | O=[N+]([O-])c1ccc(O)c(C2CCCCC2)c1 | 72% (active) | 98% (active) | 99.5% (active) | 67% | 99% (active) | 99.2% (active) | 62% | 99% (active) | 99.7% (active) | 64% | 99% (active) | 99.5% (active) | 79% (active) | 98% (active) | 100% (active) | 87% (active) | 99% (active) | 99% (active)
15 | Clc1ccc(C(CCOc2ccccc2Br)Cn2ccnc2)c(Cl)c1 (configuration not stated) | 89% (active) | 98% (active) | 99.7% (active) | 75% (active) | 99% (active) | 99.7% (active) | 82% (active) | 99% (active) | 99.7% (active) | 68% | 99% (active) | 97% (active) | 89% (active) | 99% (active) | 99.7% (active) | 79% (active) | 99% (active) | 95.3% (active)
16 | COc1nc2nc(Cl)cc(C)c2c2ccccc12 (tested in a mixture with another compound) | 33% | 94% (active) | 98.1% (active) | 11% | 91% (active) | 65.2% | 8% | 76% (active) | 52.1% | 3% | 86% (active) | 71.8% (active) | 5% | 94% (active) | 78.5% (active) | 17% | 93% (active) | 54.2%
17 | COc1ccc(C2=C/C(=C3\C(=O)Oc4ccccc4C3=O)SS2)cc1 | 0% | 32% | -5.95% | -2% | 7% | -1.6% | 2% | 50% | -3.75% | 1% | 36% | 38.5% | 3% | 24% | -3.75% | -2% | 32% | 1.2%
18 | CCN(c1ccc(C=O)cc1)c1ccc([N+](=O)[O-])cc1[N+](=O)[O-] | 3% | 33% | 50.5% | -1% | 30% | 26.2% | 3% | 70% (active) | 74% (active) | 1% | 11% | 18.2% | 2% | 23% | 7.85% | 8% | 59% | 38.7%
19 | CN(C)N=Nc1c(-c2cccs2)n[nH]c1C(F)(F)F | 98% (active) | 99% (active) | 99.4% (active) | 99% (active) | 100% (active) | 99.8% (active) | 100% (active) | 100% (active) | 99.6% (active) | 99% (active) | 99% (active) | 99.5% (active) | 99% (active) | 99% (active) | 99.5% (active) | 99% (active) | 99% (active) | 99.6% (active)
